Statin myotox sup: protects C2C12 myotubes from simvastatin toxicity. ATP luminescence, 48 h; scaled: DMSO 0, geranylgeraniol control 100. rescue of ATP level, % at 7.49 µM. 0.78% of 330,000 active. AID 602340;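 active = mean ATP rescue above about 67%, or every replicate alone reaching that limit, limit read from the data, passing the limit was not always enough; inconclusive = no clear call, values can overlap the other calls; inactive = mean under the limit and some replicate under it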;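 also: myotubes were challenged with 10 µM simvastatin during compound exposure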
Wnt act: activators of Wnt/beta-catenin signaling; Wnt/beta-catenin reporter cell assay, activator, plate reader; activation, % at 9.35 µM; 1.2% of 300,000 active; in the data active = activation above about 30%, passing the limit was not always enough; inconclusive = no clear call, values can overlap the other calls;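 also: 0% = neutral control wells and 100% = positive control wells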
FXN GAA850 act: increases GAA850 frataxin promoter reporter activity | HEK293 lucGAA850 FXN promoter luciferase reporter, 24 h; percent of 10 µM SAHA response | activation, % at 6 µM | AID 540364 | 0.56% of 360,000 active;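 active = activation above the average of all compounds screened plus 3 SD, cutoff fixed separately per campaign, cut at about 7.5% in these data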;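 also: 0% = DMSO wells and 100% = 10 µM SAHA wells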
esBAF inh: blocks esBAF chromatin remodeling in mouse ES cells; Bmi1-luciferase knock-in reporter, 24 h; 100% = twice the neutral-well signal; reporter increase, % at 12.5 µM; 2% of 350,000 active; AID 602393; in the data active = activation above about 40%; inconclusive = no clear call, values can overlap the other calls;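 also: 0% = median of the plate's neutral control wells and 100% = double that signal; a rise in the Bmi1 reporter signal indicates esBAF inhibition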
MITF act: increases MITF-driven TRPM1 promoter luciferase signal. SK-MEL-5 TRPM1-promoter luciferase, 24 h; % of positive control, neutral wells = 0. activation, % at 12.5 µM. 0.75% of 300,000 active. AID 588334;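 active = mean activation of at least 80% with every replicate also reaching 80%; inconclusive = mean reaches 80% but some replicate falls short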;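 also: 0% = neutral control wells and 100% = parthenolide positive control wells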
Active calls of the source: *; ? = inconclusive; · = no result shown. In the library only some 3.3% were active in any assay of this set; here they are far more common.

SMILES	Statin myotox sup	Wnt act	FXN GAA850 act	esBAF inh	MITF act
O=C(CN1CCOCC1)N[C@@H]1CC[C@@H](CCNC(=O)C2CCC2)O[C@@H]1CO	-1	·	·	-5	·
Cn1ncc2cc(NC(=S)NC(=O)c3ccccc3)ccc21	-14	·	3	48*	58
COc1ccc(Oc2nnnn2-c2ccccc2)cc1	-7	3	3	25	29
C[C@H]1CN([C@@H](C)CO)C(=O)Cc2cc(NS(=O)(=O)c3ccc(F)cc3)ccc2O[C@@H]1CN(C)Cc1ccc2c(c1)OCO2	124*	·	·	6	·
CCOc1ccccc1-n1nnnc1SCC(=O)O	-3	36*	2	-7	5
CCOC(=O)c1c(-c2cccs2)csc1NC(=O)CC(C)C	·	-5	-1	1	-7
CO[C@@H]1CN(C)C(=O)c2cc(NC(=O)NC(C)C)ccc2OC[C@@H](C)N(CCC(F)(F)F)C[C@H]1C	-5	·	·	-1	·
COc1ccccc1-c1cn(CC[C@H]2CC[C@H](NC(=O)c3ccccc3F)[C@H](CO)O2)nn1	13	·	·	2	·
c1cncc(Nc2nc(-c3cccs3)cs2)c1	-4	16	3	69*	52
CO[C@@H]1CN(C)C(=O)c2ccc(NC(C)=O)cc2OC[C@H](C)N(C(=O)C2CCOCC2)C[C@H]1C	6	·	·	-1	·
O=C(C[C@H]1C[C@H]2c3cc(NC(=O)Nc4ccc(C(F)(F)F)cc4)ccc3O[C@H]2[C@H](CO)O1)NCCc1ccccc1	-2	·	·	0	·
Cc1cc(C)cc(NC(=O)c2ccc3nc[nH]c3c2)c1	2	6	5	24	29
O=C(CN1C(=O)CSc2ccccc21)Nc1ccccc1C(=O)N1CCOCC1	90*	-1	-1	0	-29
CSc1nnc(-c2ccc(Cl)cc2Cl)o1	9	·	2	51*	51
CC(=O)c1c(C)[nH]c(C(=O)OCC(=O)NCc2cccs2)c1C	0	17	2	55*	19
O=C(c1cc(-c2ccc(Cl)cc2Cl)on1)N1CCCCCC1	-34	33*	2	-8	42
Nc1nc(SCc2ccccc2)[nH]c(=O)c1-c1ccccc1	2	16	5	45*	68
Cc1ccc(-c2cnc3c(c2)C(=O)N([C@@H](C)CO)C[C@H](C)[C@H](CN(C)S(C)(=O)=O)O3)cc1	-1	·	·	-3	·
C[C@H]1CN([C@@H](C)CO)C(=O)c2cc(NS(=O)(=O)c3cccs3)ccc2O[C@@H]1CN(C)S(=O)(=O)c1cccs1	44	·	·	0	·
C[C@H](CO)N1C[C@H](C)[C@@H](CN(C)C)Oc2ccc(NS(C)(=O)=O)cc2CC1=O	-8	·	·	2	·
N#C/C(=C(/O)CN1CCN(c2ccccc2F)CC1)c1nc(-c2ccc(Cl)cc2)cs1	-11	-2	1	-1	-9
Cc1cc(Cl)ccc1OCC(=O)NCc1ccncc1	3	·	3	62*	18
O=C(NNC(=O)c1cnccc1C(F)(F)F)c1cccc(Cl)c1	3	-1	0	2	-1
CC(=O)NC[C@H]1[C@H](c2ccc(C3=CCCCC3)cc2)[C@H](CO)N1C(=O)NC(C)C	16	·	·	6	·
O=C1OC(c2ccccc2)=CC1=Cc1ccccc1O	19	29	1	29	·
SMILES	Statin myotox sup	Wnt act	FXN GAA850 act	esBAF inh	MITF act
Cc1ccc(C(=O)/C=C/Nc2cccc(O)c2)cc1	2	·	5	-60	-3
C[C@@H]1CCCCO[C@@H](CN(C)S(=O)(=O)c2cn(C)cn2)[C@@H](C)CN([C@@H](C)CO)C(=O)c2cc(NC(=O)Nc3ccc4c(c3)OCO4)ccc2O1	·	·	·	58*	·
CC(C)c1nnc(NC(=O)c2cc3ccccc3o2)s1	-2	27	3	23	108*
Cc1cccc(NC(=S)N/C(=N/S(=O)(=O)c2ccccc2)c2ccccc2)c1	-6	-4	3	78*	1
c1ccc2c(-c3nnc(SCc4cn5ccccc5n4)o3)c[nH]c2c1	20	·	1	24	32
C/C=C/c1ccc2c(c1)O[C@@H](CN(C)C(=O)C1CCC1)[C@H](C)CN([C@H](C)CO)S2(=O)=O	-17	·	·	·	·
O=C(Nc1ccccc1N1CCOCC1)c1ccccc1NS(=O)(=O)c1ccc(F)cc1	-1	·	0	-9	3
CCOC(=O)/C=C/c1ccc2oc3ccccc3c(=O)c2c1	3	23	4	49*	97*
CNc1nc(C)c(C(=O)OCC(=O)OC)s1	-2	2	3	8	11
O=c1[nH]c(=S)c2[nH]c(=S)n(-c3ccccc3)c2[nH]1	99*	0	2	·	-1
O=c1nc2c(-c3ccccc3F)n[nH]n2c2ccccc12	·	36*	6	22	·
COCC(=O)N1[C@H](CO)[C@@H](c2ccc(C3=CCCCC3)cc2)[C@@H]1C#N	-6	·	·	-5	·
COc1ccc(Cc2nc3ccc(C(=O)N(C)Cc4nccs4)cc3o2)cc1OC	16	-2	0	-2	-8
O=C(Nc1cccnc1Cl)c1noc2c1CCc1ccccc1-2	·	37*	6	·	70
Cc1ccccc1S(=O)(=O)NCC[C@@H]1CC[C@@H](NC(=O)C2CCCCC2)[C@@H](CO)O1	2	·	·	3	·
c1ccc(Nc2nnc(-c3cccc4ccccc34)o2)cc1	·	38*	2	·	·
Fc1ccc(-n2nnc(-c3cnc4ccccc4c3)n2)cc1	0	-2	1	-71	-13
Clc1ccc(OCc2nnc(-c3ccccc3Br)o2)cc1	-14	·	1	0	20
O=C(CC(F)(F)F)N1C[C@@H]2[C@H](c3ccccc31)[C@@H](CO)N2C(=O)C1CCCC1	14	·	·	2	·
CCOc1ccc(NCc2cccn2-c2nnc(N3CCC(C(=O)NCCCN4C(C)CCCC4C)CC3)s2)cc1 (stereo not given)	102*	-2	1	7	-48
CCOc1ncccc1C(=O)Nc1cc2c(cc1Br)OCCO2	-14	8	1	55*	31
COc1ccc2nc(-c3ccccc3)[nH]c2c1	-17	75*	5	4	·
C[C@H](CO)N1C[C@H](C)[C@H](CN(C)S(=O)(=O)c2cn(C)cn2)Oc2cc(C3=CCCCC3)ccc2S1(=O)=O	-6	·	·	-3	·
Cc1cccc(NC(=O)N2CCN(Cc3ccc(Cl)cc3)CC2)c1	0	0	1	2	-13
O=C(Nc1ccc2c(c1)Cc1ccccc1-2)c1cccnc1	-4	15	1	64*	?
CCc1c(C)c2ccc(OCC(=O)N(C)C)c(C)c2oc1=O	0	·	0	2	-3
CCc1ccc(N(C(=O)c2ccco2)C(C(=O)NC2CCCC2)c2ccncc2)cc1 (stereo not given)	-20	8	7	42*	17
COc1ccc(NC(=O)Nc2cccc3c2O[C@@H](CN(C)C)[C@@H](C)CN([C@@H](C)CO)C3=O)cc1	-1	·	·	1	·
O=C(Cc1ccc(Cl)cc1)OCc1nnc(-c2ccccc2)o1	0	1	0	2	1
COc1ccc(C2=NNC(=O)C2(C)Br)cc1 (stereo not given)	·	51*	0	·	-5

Screens deposited in PubChem by several laboratories.
